These results are taken from PubChem BioAssay (NCI).

The structures appear in SMILES notation. Compounds without any hit were thinned out: in the full panel of roughly 83,000, 20% have a hit.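 Plates (96-well) were seeded with cells, treated with compound at one concentration, and incubated for 48 hours before percent growth was determined.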 A number with no mark means an inactive call. The source made the active and inactive calls. Rule for the calls: active = growth percent below 10; inactive = the rest.

The test system of this experiment is SK-OV-3 ovarian. Nature of the experiment: NCI-60 one-dose screen, 48 h (100 = growth as untreated, 0 = no growth, -100 = all killed). The note with it: 10 µM unless noted.
With `Cn1ccnc1C(=O)/C=C/c1ccc(NC(=O)Nc2ccc(Cl)cc2)cc1`, the growth was 84.3%.

Consider `C#Cc1nc(C2=C(C)/C(=N/OCc3ccccc3)CC2)cs1`, for which the growth was -22.3% (active).

For the compound `COc1ccc(-n2c(SCC(=O)Nc3ccc(-c4nc5ccccc5[nH]4)cc3)nc3ccccc3c2=O)cc1`, the growth was 136%.

Consider `COc1cc(OC)c(S(=O)(=O)NNC(=O)c2ccncc2)cc1C(=O)/C=C/c1ccc(C)cc1`, for which the growth is 101%.

Consider `COC(=O)C(C)NS(=O)(=O)/N=C1\NC(=O)NC1=C(Cl)Cl` (stereo not given), for which the growth was 119%.

Turning to `COc1ccc(C(=O)/C=C/c2ccc(Oc3nc(NCCO)nc(N4CCOCC4)n3)c(OC)c2)cc1`, the growth is 108%.

Regarding `NS(=O)(=O)c1cccc(Nc2nc(SCC(=O)c3ccc(Br)cc3)nc3ccccc23)c1`, the growth was 90.1%.

Turning to `O=C(N/N=C/c1ccc([N+](=O)[O-])o1)c1[nH]c2ccc(Br)cc2c1-c1ccccc1`, the growth is 30.4%.

Take `O=C(N/N=C/c1cccs1)c1[nH]c2ccc(Br)cc2c1-c1ccccc1`: the growth was 36%.

On to `COc1cc2cc(Oc3ccc(NC(=O)c4cccc(C(F)(F)F)c4)cc3)c(C)nc2cc1OCCN1CCCCC1`, for which the growth is 101%.

As for `Cc1sc2c(c1C)c(=O)nc1c(-c3nc(-c4ccc(F)cc4)no3)n[nH]n12`, the growth was 101%.

For `N#Cc1nc(-c2ccccc2)oc1N1CC[C@@H](CO)C1`, the growth is 116%.

For the compound `Cn1ccnc1C(=O)/C=C/c1ccc(NC(=O)Nc2ccc(F)cc2)cc1`, the growth was 52.8%.

Take `NS(=O)(=O)c1ccc(Nc2nc(Nc3ccccc3)nc(-n3nc(-c4ccccc4)cc3-c3ccccc3)n2)cc1`: the growth is 65.8%.

Regarding `C#Cc1nc(C2=C(C)C(O)/C(=N/O)C2)cs1` (stereo not given), the growth was 111%.

Take `CN1CCc2c(sc3ncnc(N/N=C/c4ccc(Cl)c(Cl)c4)c23)C1`: the growth is 28.3%.

On to `O=C(CSc1nnc(-c2ccc3nc(-c4ccc(Cl)cc4)[nH]c3c2)o1)Nc1ccc(C(=O)/C=C/c2ccc(Cl)cc2)cc1`, for which the growth was 110%.

Consider `O=C(N/N=C/c1ccc(Br)s1)c1[nH]c2ccc(Br)cc2c1-c1ccccc1`, for which the growth is 40.6%.

With `C#Cc1nc(C2=C(C)C(O)CC2)cs1` (stereo not given), the growth is 89%.

Consider `O=C(N/N=C/c1ccc[nH]1)c1[nH]c2ccc(Br)cc2c1-c1ccccc1`, for which the growth is 36.7%.

Consider `COc1ccc(/C=N/NC(=O)c2[nH]c3ccc(Br)cc3c2-c2ccccc2)s1`, for which the growth was 25.7%.

As to `C/C(=N\NC(N)=O)c1c(O)sc(=O)[nH]c1=O`, the growth is 115%.

Consider `C#Cc1nc(C2=C(C)C(=O)/C(=N/OC(C)=O)C2)cs1`, for which the growth is 104%.

`Cn1ccnc1C(=O)/C=C/c1ccc(NC(=O)Nc2ccccc2)cc1`: the growth was 13.3%.

Consider `COc1cc(/C=C/C(=O)c2cc(OC)c(OC)c(OC)c2)ccc1OCc1ccccc1`, for which the growth is 88.1%.

With `CC(O)C(NC(=O)C1CCCN1C(=O)CNC(=O)C1CC(=O)NCC(=O)NC(Cc2c[nH]c3ccccc23)C(=O)NC(Cc2ccc(O)cc2)C(=O)NCC(=O)NC(CO)C(=O)NC(CCC(N)=O)C(=O)NC(Cc2c[nH]c3ccccc23)C(=O)N1)C(=O)NCC(=O)NC(CCC(N)=O)C(=O)NC(CCCNC(=N)N)C(=O)NC(CC(=O)O)C(=O)O` (stereo not given), the growth was 106%.

Turning to `COc1cc(/C=C/C(=O)c2cc(OC)c(OC)c(OC)c2)ccc1OCc1ccc(F)cc1`, the growth was 45.5%.

As to `O=C(N/N=C/c1ccc([N+](=O)[O-])s1)c1[nH]c2ccc(Br)cc2c1-c1ccccc1`, the growth is 45.8%.

Regarding `N#Cc1c(-c2ccc(Cl)cc2)nc2c(-c3ccccc3)c(Nc3ccccc3)nn2c1N`, the growth is 42.7%.

Consider `O=C(Oc1ccc2ccc(=O)oc2c1)c1ccc(Cl)cc1`, for which the growth was 109%.

As to `C#Cc1nc(C2=C(C)C(OC(=O)CCC(=O)O)CC2)cs1` (stereo not given), the growth is 125%.

With `C#Cc1nc(C2=C(C)C(=N\O)/C(=N/O)C2)cs1`, the growth is 105%.

For the compound `O=C(N/N=C/c1ccco1)c1[nH]c2ccc(Br)cc2c1-c1ccccc1`, the growth was 36.1%.

For the compound `COC(=O)C(Cc1ccccc1)NS(=O)(=O)/N=C1\NC(=O)NC1=C(Cl)Cl` (stereo not given), the growth was 108%.

In the case of `N#Cc1ccc(/C=N/NC(=O)c2[nH]c3ccc(Br)cc3c2-c2ccccc2)s1`, the growth was 22.6%.
